From PubChem BioAssay come the findings set out here.

Test [1] in a line: ovarian cancer cell viability with rucaparib, profiling panel, oncology-focused library, rucaparib conditional (AID 1508598). The settings on record: patient-derived ovarian cancer cells, CellTiter-Glo viability, 144 h, stronger effect = lower value. On the technique in general: ATP-based viability assays read luminescence as a measure of living cells.
Test [2] in a line: growth inhibition of DIPG glioma cells, dose response, cell-based, SU-DIPG-XVII, MIPE5.0, CellTiter-Glo, qHTS (AID 1347060; cut-off not given, nearly all actives have AC50 up to about 26 µM;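 for AC50: cells exposed to compound for 48 hours before viability readout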). To be noted: SU-DIPG-XVII viability, CellTiter-Glo ATP luminescence.
Test [3] in a line: growth inhibition of DIPG glioma cells, dose response, cell-based, SU-DIPG-XIII, MIPE4.0, CellTiter-Glo, qHTS (AID 1347061; cut-off not given, nearly all actives have AC50 up to about 37 µM;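 note: cells exposed to compound for 48 hours before readout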). To be noted: SU-DIPG-XIII viability, CellTiter-Glo ATP luminescence.
Test [4] in a line: growth inhibition of DIPG glioma cells, dose response, cell-based, JHH-DIPG-1, MIPE4.0, CellTiter-Glo, qHTS (AID 1347062; cut-off not given, nearly all actives have AC50 up to about 27 µM;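 for AC50: cells exposed to compound for two days before readout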). The settings on record: JHH-DIPG-1 viability, CellTiter-Glo ATP luminescence.
Test [5] is described as follows: growth inhibition of DIPG glioma cells, dose response, cell-based, SU-DIPG-XIII, MIPE5.0, CellTiter-Glo, qHTS (AID 1347064; cut-off not given, nearly all actives have AC50 up to about 23 µM;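 for AC50: cells exposed to compound for 48 hours before the viability read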). To be noted: SU-DIPG-XIII viability, CellTiter-Glo ATP luminescence.
Test [6] in a line: viability loss in pontine glioma line – cell-based, SU-DIPG-XXV, MIPE5.0, CellTiter-Glo, qHTS, dose response (AID 1347065; cut-off not given, nearly all actives have AC50 up to about 26 µM;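 note: cells exposed to compound for 48 hours before ATP readout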). To be noted: CellTiter-Glo ATP luminescence.
A short description of test [7]: SU-DIPG-VI glioma cell viability, MIPE4.0 library, CellTiter-Glo luminescence, qHTS (AID 1347066; cut-off not given, nearly all actives have AC50 up to about 30 µM;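 note: cells exposed to compound for 48 hours before readout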). The settings on record: CellTiter-Glo ATP luminescence.
Test [8] can be described thus: JHH-DIPG-1 glioma cell viability, MIPE5.0 library, CellTiter-Glo luminescence, qHTS (AID 1347067; cut-off not given, nearly all actives have AC50 up to about 26 µM;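 note: cells exposed to compound for 48 hours before readout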). The settings on record: JHH-DIPG-1 glioma viability, CellTiter-Glo ATP luminescence.
Test [9] in a line: SU-DIPG-XXV glioma cell viability, MIPE5.0 library, qHTS (AID 1347068; cut-off not given, nearly all actives have IC50 up to about 30 µM;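 for IC50: cells exposed to compound for 48 hours before viability readout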).
Test [10] in a line: sensitizers of A549 cells to miR-34 induction, primary screen, imaging, A549 dox-inducible miR-34, nuclei and caspase counts (AID 1347080;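 active = compounds whose cell count with miR-34 switched on is under 0.7 times the count with it off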). To be noted: A549 miR-34 inducible, Hoechst nuclei count, 48 h.
Test [11] is described as follows: survival rescue of mitochondrial mutant cells in low glucose, primary screen, MELAS cybrids, Rieske KO mouse fibroblasts, CellTiter-Glo (AID 1508586;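 active = mean z-score across replicates of 1.96 or higher in either the MELAS or the Rieske mutant cell line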;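 note: z relative to plate mean and SD of compound and empty wells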).
Test [12] can be described thus: growth inhibition of DIPG glioma cells, dose response, cell-based, SU-DIPG-IV, MIPE4.0, CellTiter-Glo, qHTS (AID 1347063; cut-off not given, nearly all actives have AC50 up to about 30 µM;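 note: compound exposure lasted 48 hours before the viability readout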). The settings on record: SU-DIPG-IV viability, CellTiter-Glo ATP luminescence.
Test [13] in a line: modifiers of HSF1 nuclear foci, imaging, Selleck Cancer Library (AID 1347162; in the data active = plate-normalised HSF1 focus index below about 0.46). The settings on record: human cells, at 10 µM; SSMD: measured here: HSF1 foci SSMD mean; cell count: measured here: cell number; plate-normalised HSF1 focus index: stronger effect = lower value.
Where [14] appears, read: at 0.0195 µM, OCI-P5x cells, with rucaparib 20 µM, 100% = cells with rucaparib alone.
Setting [15] is: at 0.0195 µM, OCI-P5x cells, without rucaparib.
[16] abbreviates: at 0.0781 µM, OCI-C5x cells, with rucaparib 10 µM, 100% = cells with rucaparib alone.
The mark [17] stands for this setting: at 0.0781 µM, OCI-C5x cells, without rucaparib.
[18] abbreviates: at 0.0781 µM, OCI-P5x cells, with rucaparib 20 µM, 100% = cells with rucaparib alone.
Setting [19] is: at 0.0781 µM, OCI-P5x cells, without rucaparib.
Where [20] appears, read: at 0.313 µM, OCI-C5x cells, with rucaparib 10 µM, 100% = cells with rucaparib alone.
Setting [21] is: at 0.313 µM, OCI-C5x cells, without rucaparib.
Setting [22] is: at 0.313 µM, OCI-P5x cells, with rucaparib 20 µM, 100% = cells with rucaparib alone.
[23] abbreviates: at 0.313 µM, OCI-P5x cells, without rucaparib.
The mark [24] stands for this setting: at 1.25 µM, OCI-C5x cells, with rucaparib 10 µM, 100% = cells with rucaparib alone.
[25] abbreviates: at 1.25 µM, OCI-C5x cells, without rucaparib.
[26] abbreviates: at 1.25 µM, OCI-P5x cells, with rucaparib 20 µM, 100% = cells with rucaparib alone.
Where [27] appears, read: at 1.25 µM, OCI-P5x cells, without rucaparib.
Where [28] appears, read: at 5 µM, OCI-C5x cells, with rucaparib 10 µM, 100% = cells with rucaparib alone.
Setting [29] is: at 5 µM, OCI-C5x cells, without rucaparib.
Where [30] appears, read: at 5 µM, OCI-P5x cells, with rucaparib 20 µM, 100% = cells with rucaparib alone.
The mark [31] stands for this setting: at 5 µM, OCI-P5x cells, without rucaparib.
Setting [32] is: stronger effect = lower value, cell number ratio, induced over uninduced.
The mark [33] stands for this setting: measured here: relative caspase fold change +Dox/-Dox.
[34] abbreviates: measured here: total cells with miR-34 induction, stronger effect = lower value.
Setting [35] is: measured here: total cells without miR-34 induction.
Setting [36] is: MELAS cybrid survival, CellTiter-Glo 48 h, stronger effect = higher value.
[37] abbreviates: Rieske KO mouse fibroblast survival, CellTiter-Glo 72 h.

Results filed as inconclusive are left out. Calls of active or inactive are those of the source.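 Rule for the calls, unless noted: active = normalized viability below 100% at a tested concentration; inactive = the rest.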

For `OCCn1cc(-c2cnc3nnn(Cc4ccc5ncccc5c4)c3n2)cn1`, the viability (usually a read-out of living cells in per cent, often relative to untreated cells) in [1] (setting [14]) is 102% (inactive); in [1] (setting [15]), 99.8% (active); in test [1] (setting [16]) it was 124% (inactive); in test [1] (setting [17]), 117% (inactive); in test [1] (setting [18]) it was 102% (inactive); in test [1] (setting [19]) it was 101% (inactive). For the same molecule, the viability in test [1] (setting [20]) is 126% (inactive); in [1] (setting [21]) it was 118% (inactive); in [1] (setting [22]), 102% (inactive); in [1] (setting [23]), 106% (inactive); in [1] (setting [24]) it was 124% (inactive); in test [1] (setting [25]), 113% (inactive). In addition, the viability in test [1] (setting [26]) was 101% (inactive); in [1] (setting [27]) it was 99.8% (active); in [1] (setting [28]), 148% (inactive); in test [1] (setting [29]), 123% (inactive); in test [1] (setting [30]), 97.4% (active); in test [1] (setting [31]), 94.2% (active).

Regarding `Cc1c(Cn2c(C)nc3c(C(=O)O)cc(N4CCOCC4)cc32)cccc1C(F)(F)F`, the molecule was called inactive in [2], in test [3], in test [4], in test [5], in [6] and in test [7]. The molecule was called inactive in [8] and in [9]. Further, the fold change in [10] (setting [32]) was 0.907 (inactive); in [10] (setting [33]), 0.358. In addition, the cell count in [10] (setting [34]) worked out at 8050; in test [10] (setting [35]), 8880. The z-score in [11] (setting [36]) was -0.351 (inactive); in test [11] (setting [37]) it was 0.912.

For the molecule `C[C@H](CCC(=O)O)[C@H]1CCC2C3C[C@H](O)[C@@H]4C[C@H](O)CC[C@]4(C)C3CC[C@@]21C` (stereo partly specified), the molecule was classed as inactive in [2], in test [3], in test [4], in test [5], in [6] and in test [7]. The molecule was classed as inactive in test [8] and in [9].

On to `CC1(C)C(N(O)C(=O)Nc2ccc(Cl)cc2)N(c2ccc(Cl)cc2)C(=O)N1CC(=O)N/N=C/C=C/c1ccc([N+](=O)[O-])o1` (stereo unspecified), for which the AC50 (as a rule, the concentration at which the activity in the assay is half-maximal) is 7.42 µM (active) in test [2]; 26.4 µM (active) in [3]; 10.5 µM (active) in test [4]; 3.72 µM (active) in [5]; 14.8 µM (active) in [6]; 20.9 µM (active) in test [7]. Further, the half-maximal activity concentration (AC50) in test [8] is 6.61 µM (active). The 50% inhibitory concentration (IC50) (in general, the point on the concentration scale where inhibition reaches its midpoint) in test [9] is 18.6 µM (active).

On to `C/C=C1\NC(=O)[C@H]2CSSCC/C=C\[C@H](CC(=O)N[C@H](C(C)C)C(=O)N2)OC(=O)[C@H](C(C)C)NC1=O`, for which the half-maximal activity concentration (AC50) in [2] is 0.0833 µM (active); in test [3], 0.0148 µM (active); in test [4], 0.0118 µM (active); in test [12], 0.00935 µM (active); in test [6], 0.059 µM (active). In test [9], the IC50 is 3.72 µM (active).

With `Cn1cc(-c2ccc3ncc(Cc4ccc5ncccc5c4)n3n2)cn1`, the molecule was classed as inactive in test [2], in test [3], in test [4], in test [5], in test [6] and in test [7]. For the same molecule, the result in [8] and in test [9] was inactive. For the same molecule, the fold change is 0.865 (inactive) in [10] (setting [32]) and 0.902 in test [10] (setting [33]). In addition, the cell count in [10] (setting [34]) was found to be 8680; in test [10] (setting [35]), 10000. Further, the figures for the z-score in test [11] (setting [36]) and in [11] (setting [37]) were -0.376 (inactive) and 0.544, respectively.

With `COc1nc(C)cnc1NS(=O)(=O)c1cccnc1-c1ccc(-c2nnco2)cc1`, the molecule was classed as inactive in test [2], in test [3], in [4], in test [5], in test [6] and in [7]. For the same molecule, the molecule was called inactive in test [8] and in test [9]. Further, the fold change was 0.916 (inactive) in test [10] (setting [32]) and 0.943 in [10] (setting [33]). Further, the cell count in [10] (setting [34]) is 8060; in test [10] (setting [35]), 8800; in test [13], 7220. This molecule also displayed an SSMD in test [13] of 2.08. The plate-normalised HSF1 focus index in test [13] is 1.13 (inactive). The z-score in [11] (setting [36]) was -0.393 (inactive); in test [11] (setting [37]), 0.676. Moreover, the viability was 110% (inactive) in test [1] (at 0.000305 µM, OCI-C5x cells, with rucaparib 10 µM, 100% = cells with rucaparib alone); 112% (inactive) in [1] (at 0.000305 µM, OCI-C5x cells, without rucaparib); 102% (inactive) in [1] (at 0.000305 µM, OCI-P5x cells, with rucaparib 20 µM, 100% = cells with rucaparib alone); 109% (inactive) in test [1] (at 0.000305 µM, OCI-P5x cells, without rucaparib); 108% (inactive) in test [1] (at 0.00122 µM, OCI-C5x cells, with rucaparib 10 µM, 100% = cells with rucaparib alone); 117% (inactive) in test [1] (at 0.00122 µM, OCI-C5x cells, without rucaparib). Further, the viability in test [1] (at 0.00122 µM, OCI-P5x cells, with rucaparib 20 µM, 100% = cells with rucaparib alone) is 106% (inactive); in test [1] (at 0.00122 µM, OCI-P5x cells, without rucaparib) it was 109% (inactive); in [1] (at 0.00488 µM, OCI-C5x cells, with rucaparib 10 µM, 100% = cells with rucaparib alone) it was 98.1% (active); in test [1] (at 0.00488 µM, OCI-C5x cells, without rucaparib), 114% (inactive); in [1] (at 0.00488 µM, OCI-P5x cells, with rucaparib 20 µM, 100% = cells with rucaparib alone) it was 104% (inactive); in [1] (at 0.00488 µM, OCI-P5x cells, without rucaparib), 109% (inactive). The viability was 111% (inactive) in [1] (at 0.0195 µM, OCI-C5x cells, with rucaparib 10 µM, 100% = cells with rucaparib alone); 110% (inactive) in test [1] (at 0.0195 µM, OCI-C5x cells, without rucaparib); 100% (inactive) in test [1] (setting [14]); 108% (inactive) in test [1] (setting [15]); 103% (inactive) in test [1] (setting [16]); 113% (inactive) in test [1] (setting [17]). Further, the viability was 104% (inactive) in test [1] (setting [18]); 110% (inactive) in [1] (setting [19]); 105% (inactive) in [1] (setting [20]); 112% (inactive) in [1] (setting [21]); 103% (inactive) in test [1] (setting [22]); 108% (inactive) in test [1] (setting [23]). The viability in test [1] (setting [24]) is 97.7% (active); in test [1] (setting [25]), 112% (inactive); in test [1] (setting [26]), 104% (inactive); in test [1] (setting [27]), 111% (inactive); in test [1] (setting [28]), 106% (inactive); in test [1] (setting [29]), 116% (inactive). Also, the results for the viability in test [1] (setting [30]) and in test [1] (setting [31]) were 99% (active) and 106% (inactive), respectively.

For the molecule `C[N+](C)([O-])CCNc1ccc(NCC[N+](C)(C)[O-])c2c1C(=O)c1c(O)ccc(O)c1C2=O`, in test [2], the concentration at half-maximal activity (AC50) is 9.34 µM (active). The molecule was classed as inactive in test [3], in test [4], in test [12] and in test [7]. The half-maximal inhibitory concentration (IC50) in [9] was 0.00132 µM (active).

Regarding `C[C@@H]1C(=O)OC2[C@H](O)[C@]34[C@H]5C[C@@H](C(C)(C)C)[C@]36[C@@H](OC(=O)[C@@H]6O)O[C@@]4(C(=O)O5)[C@]21O` (stereo partly specified), the molecule was classed as inactive in test [2], in test [3], in test [4], in test [5], in test [6] and in test [7]. In addition, the molecule was called inactive in [8] and in test [9].
